Results filed as inconclusive are left out. Activity calls are given as the source filed them. How the source made its calls: active means hit-call score of the fitted dose curve at least 0.9, where 1 is the maximum; inconclusive means response in the unintended direction; inactive means score below 0.9.
Assay: TOX21_p53_BLA_p4_viability: Viability Assessment in the Tox21 HCT-116 p53 Agonism Beta-lactamase Assay, Phase 4 (AID 2283597);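 further: hits lower the luminescence signal meaning cytotoxicity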
Source text: TOX21_p53_BLA_p4 is a cell-based, single-readout assay that uses HCT116, a human intestinal cell line, […] in a 1536-well plate.TOX21_p53_BLA_p4_viability is an assay readout measuring cellular ATP content and detected with CellTiter-Glo Luciferase-coupled ATP quantitation.TOX21_p53_BLA_p4_viability used a type of viability reporter where loss-of-signal activity can be used to understand changes in the cell viability. Furthermore, this assay endpoint can be referred to as a secondary readout, because this assay has produced multiple assay endpoints where this one serves a viability function. To generalize the intended target to other relatable targets, this assay endpoint is annotated to the cell cycle intended target family, where the subfamily is cytotoxicity.
Thawing Method: Place 14 mL of pre-warmed thaw medium into a 15 mL of conical tub. Remove the vial of cells to be thawed from liquid nitrogen and thaw rapidly by placing at 37C in a water bath with gentle agitation for 1-2 minutes. Decontaminate the vial by wiping with 70% ethanol before opening in a biological safety cabinet. Transfer the vial contents drop-wise into 14 mL of thaw medium in a sterile 15-mL conical tub. Centrifuge cells at 900 rpm for 4 minutes and resuspend in thaw medium. Transfer contents to the T75 tissue culture flask containing Thaw Medium and place flask in a humidified 37C/5% CO2 incubator. Switch to growth medium at first passage.Propagation Method: Aspirate medium, rinse once in DPBS, add 0.25% Trypsin/EDTA and swirl to coat the cell evenly. Add an equal volume of Growth Medium to inactivate Trypsin after 2-3 minutes incubation at 37C. Centrifuge cells at 900 rpm for 4 minutes and resuspend in growth medium. Cell should be passage or fed at least twice a week.Assay Protocol: Harvest cells from culture in growth medium and resuspend in assay medium. 2.2 Dispense 4000 cells/5 uL/well into 1536-well black/clear bottom plates using a Multidrop dispenser. After the cells were incubated at 37C for 5 hours, 23 nL of compounds dissolved in DMSO were transferred to the assay plate by a PinTool resulting in a 217-fold dilution. Incubate the plates for 16 hours at 37C, 5% CO2. Add 1 uL of 6X LiveBLAzer FRET B/G (CCF4-AM) Substrate Mixture to each well using a BioRAPTR dispenser and incubate the plates at room temperature for 2 hours. Measure fluorescence intensity at 460 and 530 nm emission and 405 nm excitation by an Envision detector. Data is expressed as the ratio of 460nm/530nm emissions. Add 4 uL of Cell-titer Glo to each well using BioRAPTR and incubate the plates at room temperature for […]. For cell viability readout that measures cytotoxicity, 4 ul/well of CellTiter-Glo reagent was added into the assay plates using a Flying Reagent Dispenser. After 30 min incubation at room temperature, the luminescence intensity in the plates was measured using a ViewLux plate reader.
In the case of `COc1ccc(-c2cc(=S)ss2)cc1`, the outcome is reported as “inactive”.
For `COc1ccc(Nc2ccc(OC)cc2)cc1`, the outcome was “inactive”.
In the case of `CCN(C)C(=O)Oc1cccc([C@H](C)N(C)C)c1`, the outcome is reported as “inactive”.
For `OC(CCCN1CCCCC1)(c1ccccc1)c1ccccc1`, the outcome was “inactive”.
In the case of `CC(COc1ccccc1)NN` (stereo not given), the outcome is reported as “inactive”.
For `C[N+](C)(C)CC(O)CCl` (stereo not given), the outcome was “inactive”.
In the case of `Cc1ccc(O)c(N)c1`, the outcome is reported as “inactive”.
With `O=C(O)c1cc(O)c2c(c1)[O][Bi][O]2` the outcome was “inactive”.
With `C/C=C(/CC[C@@H](C)[C@H]1CC[C@H]2C3=CC[C@H]4[C@H](C)[C@@H](O)CC[C@]4(C)[C@H]3CC[C@]12C)C(C)C` the outcome was “inactive”.
In the case of `Cc1onc(-c2c(Cl)cccc2Cl)c1C(=O)N[C@@H]1C(=O)N2[C@@H]1SC(C)(C)[C@@H]2C(=O)O`, the outcome is reported as “inactive”.
With `Oc1ccc(C2CNCCc3c2cc(O)c(O)c3Cl)cc1` (stereo not given) the outcome was “inactive”.
For `CCc1ccc(C(=O)C(C)CN2CCCCC2)cc1` (stereo not given), the outcome was “inactive”.
In the case of `COc1cc2c(cc1OC)[C@@H](c1ccccc1)CN(C)CC2`, the outcome is reported as “inactive”.
For `CCCCOC(=O)C(=O)OCCCC`, the outcome was “inactive”.
In the case of `CS(=O)(=O)O`, the outcome is reported as “inactive”.
For `CC(=O)Nc1cccc(N)c1`, the outcome was “inactive”.
With `C[C@]12CC[C@@H]3c4ccc(O)cc4CC[C@H]3[C@@H]1CC[C@@H]2OP(=O)(O)O` the outcome was “inactive”.
With `COc1ccc(/C=C/C(=O)O)cc1` the outcome was “inactive”.
In the case of `NCc1ccc(S(N)(=O)=O)cc1`, the outcome is reported as “inactive”.
With `O=C(c1ccc(Cl)cc1)c1ccc(Cl)cc1` the outcome was “inactive”.
In the case of `COc1ccc2c(c1OC)C(=O)O[C@@H]2[C@H]1c2c(cc3c(c2OC)OCO3)CCN1C`, the outcome is reported as “inactive”.
In the case of `Cc1c(N=C=O)cccc1N=C=O`, the outcome is reported as “inactive”.
With `CCC=C1OC(=O)c2ccccc21` the outcome was “inactive”.
With `[O-][n+]1ccccc1SSc1cccc[n+]1[O-]` the outcome was “inactive”.
With `O=C1N=C2SCCN2C(=O)C1Cc1ccc(Cl)cc1` (stereo not given) the outcome was “inactive”.
With `CN(C)CC[C@@H](c1ccc(Cl)cc1)c1ccccn1` the outcome was “inactive”.
In the case of `O=C(c1ccc2c(c1)C(=O)OC2=O)c1ccc2c(c1)C(=O)OC2=O`, the outcome is reported as “inactive”.
With `CCCCCCCC/C=C\CCCCCCCC(N)=O` the outcome was “inactive”.
With `Nc1nc(NC2CC2)c2ncn([C@H]3C=C[C@@H](CO)C3)c2n1` the outcome was “inactive”.
With `CCN(CCCc1ccccc1)CCCc1ccccc1` the outcome was “inactive”.
In the case of `Nc1nc(-c2ccc([N+](=O)[O-])cc2)cs1`, the outcome is reported as “inactive”.
In the case of `CC(C(=O)O)c1ccc2c(c1)Cc1cccnc1O2` (stereo not given), the outcome is reported as “inactive”.
In the case of `CO[C@@]1(NC(=O)C2SC(=C(C(N)=O)C(=O)O)S2)C(=O)N2C(C(=O)O)=C(CSc3nnnn3C)CS[C@@H]21` (stereo not given in full), the outcome is reported as “inactive”.
With `O=C(O)[C@H]1/C(=C/CO)O[C@@H]2CC(=O)N21` the outcome was “inactive”.
In the case of `Oc1cc(O)cc(O)c1`, the outcome is reported as “inactive”.
For `COc1cc(Cl)ccc1Cl`, the outcome was “inactive”.
With `CC(=O)O[C@H]1CC[C@@]2(C)C(=CC[C@@H]3[C@@H]2CC[C@]2(C)C(c4cccnc4)=CC[C@@H]32)C1` the outcome was “inactive”.
For `CCN(CC)CCC(=O)N1c2ccccc2Sc2ccc(C(F)(F)F)cc21`, the outcome was “inactive”.
With `O=C(CCN1CCC(c2ccccc2)C1)c1ccc2c(c1)OCCO2` (stereo not given) the outcome was “inactive”.
In the case of `COC(=O)c1cccc(Cl)c1`, the outcome is reported as “inactive”.

— PubChem BioAssay (EPA / NIEHS)
